Experimental data from PubChem BioAssay (Tox21).
Values without a mark were called inactive. Inconclusive results are not listed. Entries that show only a call come without a potency. Activity calls are given as the source filed them. Unless noted, calls come from the whole dose curve; as a rule, active = well fitted curve in the direction sought with a large enough effect in the repeat runs; inconclusive = weak or mixed curves; inactive = no such curve, though single readings can be large; an effect the other way counts as inactive or inconclusive.

How the values were obtained:
[1] = qHTS assay for small molecule agonists of the p53 signaling pathway (AID 651631; calls by dose curve; note: nearly all actives have a fitted effect of over 15% in size; note: potency is the fitted concentration of half-maximal effect)
Method in brief: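 Fluorescence intensity from cleaved LiveBLAzer B/G substrate (2 h, room temperature) served as the signal. Beforehand, HCT-116 reporter cells bearing p53 response elements were treated 16 h at 37 °C with DMSO-dissolved compounds.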

[2] = qHTS assay for small molecules that induce genotoxicity in human embryonic kidney cells expressing luciferase-tagged ATAD5 (AID 651632); note: nearly all actives have a fitted effect of over 15% in size
Method in brief: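 Luminescence read-out: after 16 hr compound exposure at 37C, ATAD5-luciferase HEK293T cells received Amplite, 30 min RT, then CCD imaging. A rise in signal marks genotoxic stress.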

[3] = qHTS assay for small molecule agonists of the p53 signaling pathway - cell viability (AID 651633; calls by dose curve;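 note: p53RE-bla HCT reporter cells with a stable beta-lactamase p53 reporter; nearly all actives have a fitted effect of over 30% in size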)
Method in brief: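 Viability counter-read: CellTiter-Glo luminescence (30 min, room temperature) in the same p53RE-bla plates. These plates had been exposed to compounds for 16 h at 37 C.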

[4] = qHTS assay for small molecules that induce genotoxicity in human embryonic kidney cells expressing luciferase-tagged ATAD5 - cell viability (AID 651634; calls by dose curve; note: nearly all actives have a fitted effect of over 25% in size)
Method in brief: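 HEK293T ATAD5-luc cells, 2,000/well; compound 15.5 hr, 37C/5% CO2; CellTiter-Fluor 30 min, 37C; fluorescence read.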

[5] = qHTS assay for small molecule disruptors of the mitochondrial membrane potential - cell viability (AID 720634; calls by dose curve;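 note: human HepG2 liver cancer cells; nearly all actives have a fitted effect of over 20% in size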)
Method in brief: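 Luminescence from CellTiter-Glo (ATP content) gave viability in HepG2 cells, read in the same wells as the MMP dye assay after 1 hr compound exposure at 37 C.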

[6] = qHTS assay to test for compound auto fluorescence at 590 nm (red) in HepG2 cells (AID 720674)
Method in brief: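 1 hr compound incubation on HepG2 cells, 37 C, 5% CO2; plate read ex 540 nm / em 590 nm; intensities reported as Rose Bengal sodium equivalents.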

[7] = qHTS assay to test for compound auto fluorescence at 535 nm (green) in HepG2 cells (AID 720675)
[8] = qHTS assay to test for compound auto fluorescence at 460 nm (blue) in HEK293 cells (AID 720678)
Method in brief: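 Auto fluorescence in the blue band was quantified as triamterene equivalency. HEK293 cells were seeded at 2,000/well, dosed after a 4-5 hr attachment, and kept overnight at 37C before the 405/460 nm reading.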

[9] = qHTS assay to test for compound auto fluorescence at 590 nm (red) in HEK293 cells (AID 720679)
Method in brief: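 Autofluorescence equivalency to Rose Bengal sodium, 540/590nm, in HEK293 cells exposed overnight to 23 nL compound per well.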

[10] = qHTS assay to test for compound auto fluorescence at 535 nm (green) in HEK293 cells (AID 720680)
[11] = qHTS assay to test for compound auto fluorescence at 460 nm (blue) in HEK293 cell free culture (AID 720681)
Method in brief: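 Blue fluorescence (Ex 405/Em 460 nm, triamterene-equivalent) was read immediately after pin transfer of compound or DMSO into medium (DMEM, 10% FBS) without cells.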

[12] = qHTS assay to test for compound auto fluorescence at 535 nm (green) in HEK293 cell free culture (AID 720682)
Method in brief: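 Intrinsic compound fluorescence is measured in culture medium containing 10% FBS, with excitation at 485 nm and detection at 535 nm, referenced to fluorescein.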

[13] = qHTS assay to test for compound auto fluorescence at 590 nm (red) in HEK293 cell free culture (AID 720683)
Method in brief: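 Red-channel autofluorescence of compounds in culture medium (DMEM, 10% FBS), no cells, measured at 540/590 nm. Rose Bengal sodium is the reference fluorophore for equivalence.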

[14] = qHTS assay to test for compound auto fluorescence at 590 nm (red) in HepG2 cell free culture (AID 720684)
Method in brief: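 Cell-free; medium MEM + 10% FBS; compound or DMSO added by pintool; read Ex 540/Em 590 nm; Rose Bengal sodium as red reference fluorophore.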

[15] = qHTS assay to test for compound auto fluorescence at 460 nm (blue) in HepG2 cell free culture (AID 720685)
Method in brief: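 Cell-free plates of MEM plus 10% FBS received 23 nL compound or DMSO vehicle; blue-channel (405/460 nm) intensity scored against triamterene as reference fluorophore.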

[16] = qHTS assay to test for compound auto fluorescence at 535 nm (green) in HepG2 cell free culture (AID 720686)
[17] = qHTS assay to test for compound auto fluorescence at 460 nm (blue) in HepG2 cells (AID 720687)
Method in brief: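 Blue-channel autofluorescence (Ex/Em 405/460 nm, triamterene-equivalent) was measured after 1 hr compound exposure at 37 C, 5% CO2. Cells were HepG2, plated overnight at 37 C in MEM plus 10% FBS.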

[18] = molecular target: Glucocorticoid receptor (Homo sapiens) (UniProt P04150); assay: qHTS assay to identify small molecule agonists of the glucocorticoid receptor (GR) signaling pathway (AID 720691; active = well fitted activation curve with a large enough effect in the signal ratio in the repeat runs, not every such curve was filed as active; the % refers to the signal ratio); settings: GR-bla HeLa, beta-lactamase reporter ratio, 18 h; activation: at 62.4 µM (top of the series) unless noted
Sequence of Glucocorticoid receptor (Homo sapiens) (P04150 whole entry, looked up): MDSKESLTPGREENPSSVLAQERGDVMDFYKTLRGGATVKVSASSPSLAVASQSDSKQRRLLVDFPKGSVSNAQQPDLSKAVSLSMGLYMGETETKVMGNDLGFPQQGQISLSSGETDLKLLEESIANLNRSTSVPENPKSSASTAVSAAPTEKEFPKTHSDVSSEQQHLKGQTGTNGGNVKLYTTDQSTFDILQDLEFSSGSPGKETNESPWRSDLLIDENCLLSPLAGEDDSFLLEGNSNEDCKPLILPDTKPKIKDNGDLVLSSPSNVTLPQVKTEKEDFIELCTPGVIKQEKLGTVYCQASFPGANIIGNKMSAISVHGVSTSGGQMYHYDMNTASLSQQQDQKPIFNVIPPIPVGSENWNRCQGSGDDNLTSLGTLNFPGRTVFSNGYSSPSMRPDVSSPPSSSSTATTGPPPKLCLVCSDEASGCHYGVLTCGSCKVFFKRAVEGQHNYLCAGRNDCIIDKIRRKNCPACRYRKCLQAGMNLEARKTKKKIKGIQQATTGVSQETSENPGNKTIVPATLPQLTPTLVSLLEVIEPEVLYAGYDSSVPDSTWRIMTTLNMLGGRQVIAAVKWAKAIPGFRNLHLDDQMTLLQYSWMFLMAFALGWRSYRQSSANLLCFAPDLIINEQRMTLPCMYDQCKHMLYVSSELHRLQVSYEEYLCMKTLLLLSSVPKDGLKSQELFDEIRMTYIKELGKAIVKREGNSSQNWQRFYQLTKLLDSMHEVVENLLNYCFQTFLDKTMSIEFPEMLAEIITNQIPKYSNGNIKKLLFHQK
Method in brief: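 HeLa GR-bla reporter line; cells pre-incubated 4 h, compound in DMSO 18 h at 37 C; LiveBLAzer B/G FRET substrate 2 h RT; fluorescence intensity read-out.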

[19] = molecular target: Glucocorticoid receptor (Homo sapiens) (UniProt P04150); assay: qHTS assay to identify small molecule antagonists of the glucocorticoid receptor (GR) signaling pathway (AID 720692; active = well fitted inhibition curve with a large enough effect in the signal ratio in the repeat runs, not every such curve was filed as active; the % refers to the signal ratio)
Method in brief: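 Read-out: beta-lactamase FRET substrate fluorescence, 2 h at room temperature, in HeLa cells stably carrying a GRE-driven bla reporter. Compounds were co-incubated with 5 nM dexamethasone agonist (final) for 18 h at 37 C.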

[20] = qHTS assay for small molecule disruptors of the mitochondrial membrane potential (AID 720635)
Method in brief: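 Mitochondrial membrane potential tracked with Mito-MPS dye, red aggregates (ex 540/em 590 nm) against green monomers (ex 490/em 535 nm). Compound treatment 1 hr at 37C, dye 30 min in HepG2.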

C[C@@H](c1ncncc1F)C(O)(Cn1cncn1)c1ccc(F)cc1F (some centres undefined)
Potency [1]: inactive | Potency [2]: inactive | Potency [3]: inactive | Potency [4]: inactive | Potency [5]: inactive | Potency [6]: inactive | Potency [7]: inactive | outcome [8]: inactive | Potency [9]: inactive | outcome [10]: inactive | outcome [11]: inactive | outcome [12]: inactive | Potency [13]: inactive | Potency [14]: inactive | outcome [15]: inactive | Potency [16]: inactive | outcome [17]: inactive | Potency [18]: inactive | Potency [19]: inactive

CC(=O)c1ccc2c(c1)N(CCCN(C)C)c1ccccc1S2
Potency [1]: inactive | Potency [2]: inactive | Potency [3]: inactive | Potency [4]: inactive | Potency [5]: inactive | fluorescence, relative to Rose Bengal [6]: -0.407% [at 18.6 µM] | fluorescence, % of fluorescein control [7]: 0.0535% [at 18.6 µM] | fluorescence, % of triamterene [8]: -0.118% [at 18.6 µM] | fluorescence, % of fluorescent control [9]: 0.0215% [at 18.6 µM] | fluorescence, % of fluorescent control [11]: -0.103% [at 18.6 µM] | activity change [12]: -0.283% [at 18.6 µM] | fluorescence, % of fluorescent control [13]: -0.0325% [at 18.6 µM] | fluorescence, % of Rose Bengal [14]: 0.233% [at 18.6 µM] | fluorescence, % of fluorescent control [15]: 0.0422% [at 18.6 µM] | fluorescence, % of fluorescent control [17]: -0.0528% [at 18.6 µM] | Potency [18]: inactive | Potency [19]: inactive

C#CCN(C)CCCOc1ccc(Cl)cc1Cl
Potency [1]: inactive | Potency [2]: inactive | Potency [3]: inactive | Potency [5]: inactive | Potency [6]: inactive | Potency [7]: inactive | outcome [8]: inactive | Potency [9]: inactive | outcome [10]: inactive | outcome [11]: inactive | outcome [12]: inactive | Potency [13]: inactive | Potency [14]: inactive | outcome [15]: inactive | Potency [16]: inactive | outcome [17]: inactive | Potency [18]: inactive | Potency [19]: inactive

CN1CCN(C(c2ccccc2)c2ccccc2)CC1
Potency [1]: inactive | Potency [2]: inactive | Potency [3]: inactive | Potency [5]: inactive | fluorescence, relative to Rose Bengal [6]: 0.313% [at 18.6 µM] | fluorescence, % of fluorescein control [7]: -0.189% [at 18.6 µM] | fluorescence, % of fluorescent control [9]: -0.0303% [at 18.6 µM] | fluorescence, % of fluorescein [10]: 0.0022% [at 18.6 µM] | fluorescence, % of fluorescent control [11]: -0.0336% [at 18.6 µM] | activity change [12]: 0.0291% [at 18.6 µM] | fluorescence, % of fluorescent control [13]: 0.0321% [at 18.6 µM] | fluorescence, % of Rose Bengal [14]: -0.0854% [at 18.6 µM] | fluorescence, % of fluorescent control [15]: -0.0233% [at 18.6 µM] | fluorescence, % of fluorescein control [16]: 0.0024% [at 18.6 µM] | fluorescence, % of fluorescent control [17]: 0.0094% [at 18.6 µM] | Potency [18]: inactive

c1ccc(CNCCNCc2ccccc2)cc1
Potency [1]: inactive | Potency [2]: inactive | Potency [3]: inactive | Potency [5]: inactive | Potency [7]: inactive | outcome [8]: inactive | Potency [9]: inactive | outcome [10]: inactive | outcome [11]: inactive | outcome [12]: inactive | Potency [13]: inactive | Potency [14]: inactive | outcome [15]: inactive | Potency [16]: inactive | outcome [17]: inactive | Potency [18]: inactive | Potency [19]: inactive

CC(=O)OC[C@H]1O[C@@H](n2ncc(=O)[nH]c2=O)[C@H](OC(C)=O)[C@@H]1OC(C)=O
Potency [1]: 1880 nM (active) | Potency [2]: inactive | Potency [4]: inactive | Potency [5]: inactive | Potency [20]: inactive | Potency [7]: inactive | outcome [8]: inactive | Potency [9]: inactive | outcome [10]: inactive | outcome [11]: inactive | outcome [12]: inactive | Potency [13]: inactive | Potency [14]: inactive | outcome [15]: inactive | Potency [16]: inactive | outcome [17]: inactive

Cn1c(=O)cc(Oc2ccc(F)cc2F)c2cnc(NCC(C)(C)O)nc21
Potency [1]: inactive | Potency [2]: inactive | Potency [3]: inactive | Potency [4]: inactive | Potency [6]: inactive | Potency [7]: inactive | Potency [9]: inactive | outcome [10]: inactive | outcome [11]: inactive | outcome [12]: inactive | Potency [14]: inactive | outcome [15]: inactive | Potency [16]: inactive | outcome [17]: inactive | Potency [18]: inactive | Potency [19]: inactive
